GAA850 FXN act: frataxin GAA850 promoter activation. HEK293 lucGAA850 FXN promoter luciferase reporter, 24 h; percent of 10 µM SAHA response. activation, % at 6 µM. 360,000 compounds, 0.56% hits;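 active = activation above the average of all compounds screened plus 3 SD, cutoff fixed separately per campaign, cut at about 7.5% in these data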
HSF-1 act: increases HSF-1 driven luciferase reporter signal; activation, % at 9 µM; 300,000 compounds, 1.7% hits; AID 504408; NIH3T3-HGL HSF-1 luciferase reporter, MG132, 8 h; 100% = twice DMSO control signal;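 active = mean replicate activation of at least 50% with a set share of replicates each reaching 50%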
AHR activator: activates the human aryl hydrocarbon receptor; AID 2796; AHR-responsive luciferase reporter cells, luminescence; 320,000 compounds, 2.5% hits; activation, % at 5 µM; in the data active = activation above about 47%
HSF1 inh: HSF1 inhibition; activity change, negative = inhibition, % at 7.5 µM (by protocol); 300,000 compounds, 0.77% hits; AID 2098; NIH3T3-HGL HSE-luciferase, MG132-induced, luminescence 8 h; hits give low values;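 active = more than half of replicate wells show activity change below -50%, luminescence cut by over half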;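 note: luciferase reports HSF-1 transcriptional activity via heat shock element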
A number is an active result; i = inactive; nt = no result given. In the library only some 4.6% were active in any assay of this set; here they are far more common.

SMILES | GAA850 FXN act | HSF-1 act | AHR activator | HSF1 inh
Cc1ccc(SCc2ccc(C(=O)Nc3nccs3)o2)cc1 | i | i | i | i
O=[N+]([O-])c1ccc(-c2cn(-c3ccccc3)c(=S)[nH]2)cc1 | i | i | 47 | i
Cc1cc(C)n2nc(C(=O)OCCOc3ccc(Br)cc3)nc2n1 | i | i | i | i
Cc1ccc(N2CCN(CCc3nc4cc(NC(=O)c5ccco5)ccc4n3C)CC2)cc1 | i | 69 | i | i
CCN(c1ccccc1)S(=O)(=O)c1cnc[nH]1 | i | i | i | -70
Clc1ccc(OCCn2c(-c3ccco3)nc3ccccc32)cc1 | i | 136.9 | i | i
COc1ccc(C(=O)c2c3ccc(OC)cc3[n+]([O-])n2CCCC(N)=O)cc1 | i | i | i | i
Brc1ccc2[nH]c3c(N4CCc5ccccc5C4)ncnc3c2c1 | nt | 57.9 | 50.8 | i
CCCN1CCc2c(sc(NC(=S)NC(=O)c3ccccc3)c2C#N)C1 | i | nt | i | nt
Cc1ccc(NC2=C(NCCO)C(=O)c3ccccc3C2=O)cc1 | i | i | 65 | i
O=C(Cn1cnc(Cl)c1Cl)c1ccccc1 | i | i | i | i
CCOC(=O)C1=C(C)NC(=O)NC1c1ccc(N2CCC(c3ccccc3)=N2)cc1 (centres undefined) | i | 67 | 57 | i
CC(C)C(=O)Nc1nc2cc3c(cc2s1)OCO3 | i | i | 66 | i
O=C(Nc1ccccc1)Nc1nnc(Cc2ccccc2F)s1 | i | i | i | i
COC(=O)C1=CN(C2CC2)C=C(C(=O)OC)C1c1ccc(C(F)(F)F)cc1 | i | i | i | i
Cc1ccccc1NC(=O)/C(=C/c1cccs1)NC(=O)c1ccco1 | i | i | i | i
CC(=O)c1ccc(NC(=O)C2CCCN2S(=O)(=O)c2ccc(F)cc2)cc1 (centres undefined) | i | i | i | i
Cc1ccc(N(C(=O)c2snc(C(N)=O)c2N)C(C(=O)NCC2CCCO2)c2ccc(C)o2)c(C)c1 (centres undefined) | i | i | i | i
Cc1ccc(N(C)S(=O)(=O)c2cccc(C(=O)Nc3ccc(N4CCOCC4)cc3)c2)cc1 | i | nt | i | nt
COc1ccccc1N=NC1C(=O)N(C(N)=S)N=C1C (centres undefined) | i | i | 64 | i
CC1=CC(=O)C=C(C)C1=NOC(=O)/C=C\c1ccccc1 | i | 65 | i | i
Cn1c(=O)c(C(=O)NNC(=O)c2ccccc2F)c(O)c2ccccc21 | i | i | 66.4 | i
CCOc1cccc(/C=N/NC(=S)Nc2ccccc2[N+](=O)[O-])c1O | i | i | i | -79
CC1(C)OC1COc1c2ccoc2cc2oc(=O)ccc12 (centres undefined) | i | i | 68 | i
CCOC(=O)COn1c(=O)c(-c2cc3ccccc3o2)[n+]([O-])c2ccccc21 | i | i | 62 | i
SMILES | GAA850 FXN act | HSF-1 act | AHR activator | HSF1 inh
Cc1oc2cc(O)ccc2c(=O)c1Oc1ccccc1Br | i | i | 59 | i
COc1ccc(NC(=O)NCCC2=CCCCC2)cc1 | i | 72 | i | i
COc1cc(OC)c(OC)cc1/C=N/NC(=S)NCCN1CCOCC1 | i | i | i | i
CCOC(=O)c1c(C)n(C)c2cc(-c3ccc(C)cc3)c(O)cc12 | i | i | i | i
COCCOc1cnn(-c2cc(Oc3ccc(C)cc3)ncn2)c(=O)c1Cl | i | i | i | i
Nc1[nH]n2c(=O)c3c(nc2c1N=Nc1ccccc1)CCCC3 | i | i | i | i
O=C(N/N=C/c1cccnc1)c1ccc(Cn2cc([N+](=O)[O-])cn2)o1 | i | i | 63 | i
Cc1c(C(=O)NC2=NCCS2)oc2ccccc12 | i | i | 64 | i
Cc1nn(S(=O)(=O)c2ccccc2)c(C)c1Sc1ccc([N+](=O)[O-])cc1 | i | i | i | i
CC(=O)Nc1ncc(Cc2ccc(Cl)cc2Cl)s1 | i | i | i | i
COc1ccc(Cl)c2sc(NC(=O)C3=COCCO3)nc12 | i | i | i | i
O=[N+]([O-])c1cccc(C2CC(c3ccccc3)=NN2c2ccccc2)c1 (centres undefined) | i | i | i | i
COC(=O)c1sc(-c2ccc(Cl)cc2)cc1NC(=O)/C=C/C(=O)O | i | 66 | i | i
O=Cc1s/c(=N\S(=O)(=O)c2ccccc2)n(CCCCl)c1Cl | i | 60 | nt | i
Cc1ccc(CNC(=O)Nc2cccs2)cc1 | i | 73.2 | i | i
NC(=O)c1ccc(N=Nc2c(O)c3ccccc3[nH]c2=O)cc1 | nt | i | i | i
NC(=O)CCCn1c(C(=O)c2cc(Cl)c(N)c(Cl)c2)c2ccc(C(F)(F)F)cc2[n+]1[O-] | i | i | 55 | i
Cc1ccc(C(=O)c2c3ccc([N+](=O)[O-])cc3[n+]([O-])n2CCC(N)=O)cc1 | nt | i | i | i
COc1ccccc1Nc1nc(-c2sc(NC(=O)c3ccc([N+](=O)[O-])cc3)nc2C)cs1 | nt | i | i | i
